Source: the supplement of paper PMC10849652
Of roughly 7,900 targets only a part is listed; those with a hit were picked by preference. About 0.6% of all pairs of compound and target were hits.

Legend:
Experiment in all cases: log2 fold change, soluble protein after heating vs DMSO (PISA); higher = thermal stabilisation; K562 cells, 10 uM, 30 min; active = over 0.2 and 3.5 SD of the protein, either way, in both replicates (recomputed)
[1] = compound: C#Cc1cccc(Nc2ncnc3cc(OCCOC)c(OCCOC)cc23)c1 [erlotinib]
Summary of the method: (§1)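 Soluble protein was defined as the supernatant after 21,000xg for 90 min. It came from K562 cells at 2×10^6 cells/mL given 10 μM compound for 30 min, heated in aliquots for 3 min across 48°C-58°C, pooled, and extracted in PBS with 0.5% NP-40 at 4°C, and was quantified by TMTpro 16plex LC-MS/MS with equalised channel sums. Thermal stability against control samples, from duplicates, is reported as log2 fold change.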

[2] = compound: C/C(=N\NC(=O)C1=CC(=CC=C1)S(=O)(=O)N2CCOCC2)/C3=C(C=CC(=C3)Cl)O
Summary of the method: as §1

[3] = compound: C1=CC(=C(C=C1Cl)C2=NC3=NC=CN=C3C(=N2)NC4=CC=NC=C4)F
Summary of the method: as §1

[4] = compound: C1=CC(=CC=C1C2=NC3=C(N2)C=C(C=C3)C(=O)N)OC4=CC=C(C=C4)Cl
Summary of the method: as §1

[5] = compound: C1=CC2=C(C=CC(=C2)/C=C\3/C(=O)NC(=NCC4=CC=CS4)S3)N=C1
Summary of the method: as §1

[6] = compound: C1=CC2=NC=CN=C2C=C1/C=C/3\C(=O)NC(=O)S3
Summary of the method: as §1

[7] = compound: C1=CC=C(C=C1)C2=NC(=C(N2)C3=CC=NC=C3)C4=CC(=C(C=C4)Cl)O
Summary of the method: as §1

[8] = compound: C1=CC=C2C(=C1)C3=NNC4=CC=CC(=C43)C2=O
Summary of the method: as §1

[9] = compound: C1CCN(C1)C(=O)NC2=CC=CC(=C2)NC3=NC=C(C(=N3)NCCC4=CN=CN4)Br
Summary of the method: as §1

[10] = compound: C1CN(CCC1(CC2=CC=C(C=C2)Cl)N)C3=NC=NC4=C3C=CN4
Summary of the method: as §1

[11] = compound: C1COCCN1CCN2C3=CC=CC=C3N=C2NC(=O)C4=CC(=CC=C4)[N+](=O)[O-] [IRAK-1-4 Inhibitor I]
Summary of the method: as §1

[12] = compound: C=CC(=O)N1CCC[C@@H](n2nc(-c3ccc(Oc4ccccc4)cc3)c3c(N)ncnc32)C1 [ibrutinib]
Summary of the method: as §1

[13] = compound: CC(=O)c1cnc2ccc(-c3cc(Cl)c(O)c(Cl)c3)nc2c1N[C@H]1CC[C@H](CN(C)C)CC1
Summary of the method: as §1

[14] = compound: CC(C)(C)Cn1c(N)nc2ccc(-c3[nH]c(C(C)(C)C)nc3-c3ccc(F)cc3)nc21 [ralimetinib]
Summary of the method: as §1

[15] = compound: CC(C)(O)CC(=O)NCCn1ccc2ncnc(Nc3ccc(Oc4cccc(C(F)(F)F)c4)c(Cl)c3)c21
Summary of the method: as §1

[16] = compound: CC(C)C1=C2N=C(C=C(N2N=C1)NCC3=CC=CC=C3)NCCCCCCN
Summary of the method: as §1

[17] = compound: CC(C)C[C@@H](C=O)NC(=O)[C@H](CC(C)C)NC(=O)[C@H](CC(C)C)NC(=O)OCc1ccccc1
Summary of the method: as §1

[18] = compound: CC(C)N(C[C@H]1O[C@@H](n2cnc3c(N)ncnc32)[C@H](O)[C@@H]1O)[C@H]1C[C@@H](CCc2nc3cc(C(C)(C)C)ccc3[nH]2)C1 [pinometostat]
Summary of the method: as §1

[19] = compound: CC1=C(C(CC(=O)N1)C2=CC=C(C=C2)C(F)(F)F)C(=O)NC3=C(C=C4C(=C3)C=NN4)F
Summary of the method: as §1

[20] = compound: CC1=C(C2=C(C=C1)C(=O)C3=CC=CC=C3N2CCCN)C
Summary of the method: as §1

Measured: log2 fold change

SNX12 isoform 1 (UniProt Q9UMY4)
Chain of UniProt Q9UMY4 (Q9UMY4 whole entry, looked up): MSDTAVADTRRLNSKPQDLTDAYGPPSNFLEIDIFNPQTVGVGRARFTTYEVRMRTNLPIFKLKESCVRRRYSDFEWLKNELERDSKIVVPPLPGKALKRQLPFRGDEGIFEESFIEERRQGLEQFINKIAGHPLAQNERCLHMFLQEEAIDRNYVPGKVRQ
inactive: [1] 0.002 | [2] 0 | [3] 0.052 | [4] -0.019 | [5] 0.065 | [6] -0.01 | [7] 0.039 | [8] -0.064 | [9] 0.048 | [10] -0.034 | [11] 0.039 | [12] -0.007 | [13] -0.069 | [14] -0.011 | [15] -0.068 | [16] -0.09 | [17] 0.03 | [18] 0.032 | [19] -0.007 | [20] 0

SURF2 (UniProt Q15527)
Chain of UniProt Q15527 (Q15527 whole entry, looked up): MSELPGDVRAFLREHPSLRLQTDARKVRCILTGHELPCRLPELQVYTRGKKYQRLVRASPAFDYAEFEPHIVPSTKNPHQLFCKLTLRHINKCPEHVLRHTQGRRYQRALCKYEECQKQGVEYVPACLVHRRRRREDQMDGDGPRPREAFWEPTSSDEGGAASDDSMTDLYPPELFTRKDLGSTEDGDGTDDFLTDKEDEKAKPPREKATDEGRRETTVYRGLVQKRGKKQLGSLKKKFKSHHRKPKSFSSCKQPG
active: [20] -0.238
inactive: [1] 0.021 | [2] -0.067 | [3] 0.039 | [4] -0.03 | [5] -0.068 | [6] 0.113 | [7] -0.057 | [8] 0.027 | [9] -0.043 | [10] 0.009 | [11] 0.071 | [12] 0.004 | [13] -0.043 | [14] -0.117 | [15] -0.014 | [16] 0.131 | [17] 0.022 | [18] 0.01 | [19] -0.036

SNX5 (UniProt Q9Y5X3)
Chain of UniProt Q9Y5X3 (Q9Y5X3 whole entry, looked up): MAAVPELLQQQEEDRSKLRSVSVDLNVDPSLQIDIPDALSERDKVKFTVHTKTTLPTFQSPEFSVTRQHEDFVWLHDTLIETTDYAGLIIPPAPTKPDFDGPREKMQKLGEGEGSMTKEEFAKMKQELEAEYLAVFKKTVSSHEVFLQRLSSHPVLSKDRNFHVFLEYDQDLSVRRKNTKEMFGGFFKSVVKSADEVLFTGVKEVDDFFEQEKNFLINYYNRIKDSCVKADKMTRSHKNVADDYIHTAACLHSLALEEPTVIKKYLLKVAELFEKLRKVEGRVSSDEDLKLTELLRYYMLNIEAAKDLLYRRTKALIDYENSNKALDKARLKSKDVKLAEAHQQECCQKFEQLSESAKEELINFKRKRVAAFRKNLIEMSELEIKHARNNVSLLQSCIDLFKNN
inactive: [1] 0.033 | [2] 0.09 | [3] 0.042 | [4] 0.022 | [5] 0.057 | [6] -0.024 | [7] -0.05 | [8] -0.038 | [9] 0.077 | [10] -0.009 | [11] 0.042 | [12] 0.019 | [13] -0.167 | [14] -0.038 | [16] -0.224 | [17] 0.005 | [18] 0.027 | [19] 0.018 | [20] -0.026
active: [15] -0.304

TBC1D9B (UniProt Q66K14)
Chain of UniProt Q66K14 (Q66K14 whole entry, looked up): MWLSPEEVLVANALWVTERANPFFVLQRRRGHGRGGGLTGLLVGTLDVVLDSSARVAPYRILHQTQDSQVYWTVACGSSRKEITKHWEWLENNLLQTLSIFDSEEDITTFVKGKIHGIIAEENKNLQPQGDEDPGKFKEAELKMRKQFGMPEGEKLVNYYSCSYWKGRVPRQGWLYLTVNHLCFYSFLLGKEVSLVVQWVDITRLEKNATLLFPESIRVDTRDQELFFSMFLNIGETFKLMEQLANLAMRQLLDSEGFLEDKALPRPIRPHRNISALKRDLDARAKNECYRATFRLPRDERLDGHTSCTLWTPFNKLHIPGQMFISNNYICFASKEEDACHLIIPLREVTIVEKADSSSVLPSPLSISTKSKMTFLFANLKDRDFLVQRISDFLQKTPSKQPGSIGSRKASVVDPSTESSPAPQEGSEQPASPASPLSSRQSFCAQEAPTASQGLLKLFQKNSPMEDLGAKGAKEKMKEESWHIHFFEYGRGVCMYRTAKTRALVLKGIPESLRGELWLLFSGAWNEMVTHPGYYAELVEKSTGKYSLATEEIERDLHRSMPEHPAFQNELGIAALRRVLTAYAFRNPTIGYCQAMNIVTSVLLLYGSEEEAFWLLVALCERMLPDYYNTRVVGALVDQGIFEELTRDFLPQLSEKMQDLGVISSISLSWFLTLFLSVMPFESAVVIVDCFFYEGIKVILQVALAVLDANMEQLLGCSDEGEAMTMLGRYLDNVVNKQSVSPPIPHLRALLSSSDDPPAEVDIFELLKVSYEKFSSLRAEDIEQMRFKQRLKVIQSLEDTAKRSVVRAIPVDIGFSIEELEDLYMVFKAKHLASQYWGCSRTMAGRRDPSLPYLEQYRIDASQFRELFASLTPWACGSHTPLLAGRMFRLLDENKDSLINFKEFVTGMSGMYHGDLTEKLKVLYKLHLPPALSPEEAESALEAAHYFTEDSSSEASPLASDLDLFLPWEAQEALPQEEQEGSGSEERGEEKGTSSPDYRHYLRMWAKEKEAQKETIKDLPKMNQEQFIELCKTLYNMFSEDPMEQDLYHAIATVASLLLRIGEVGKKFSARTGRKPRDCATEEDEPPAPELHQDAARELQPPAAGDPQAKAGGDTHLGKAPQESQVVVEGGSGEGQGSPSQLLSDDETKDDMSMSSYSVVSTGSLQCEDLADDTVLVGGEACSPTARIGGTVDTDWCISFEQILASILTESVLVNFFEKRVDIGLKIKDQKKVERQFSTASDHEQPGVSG
inactive: [1] 0.07 | [2] 0.001 | [3] -0.087 | [4] 0.072 | [5] 0.151 | [6] -0.092 | [7] -0.011 | [8] 0.021 | [9] -0.055 | [10] -0.058 | [11] 0.038 | [12] 0.079 | [13] -0.075 | [14] 0.071 | [15] 0.103 | [16] -0.133 | [17] 0.032 | [18] 0.051 | [19] 0.02 | [20] -0.042

STARD3NL (UniProt O95772)
active: [16] -0.432
inactive: [1] 0.004 | [2] -0.107 | [3] -0.004 | [4] -0.003 | [5] 0.169 | [6] 0.048 | [7] 0.11 | [8] 0.103 | [9] -0.013 | [10] 0.015 | [11] 0.014 | [12] -0.023 | [13] -0.216 | [14] 0.038 | [15] -0.014 | [17] -0.036 | [18] 0.013 | [19] 0.007 | [20] 0.062

SLIRP (UniProt Q9GZT3)
inactive: [1] 0.019 | [2] 0.205 | [3] 0.27 | [4] -0.014 | [5] 0.067 | [6] 0.093 | [7] 0.023 | [8] -0.187 | [9] -0.013 | [10] -0.028 | [11] 0.004 | [12] 0.035 | [13] -0.192 | [14] -0.027 | [15] -0.239 | [16] -0.02 | [18] -0.016 | [19] 0.088 | [20] -0.342
active: [17] 0.393

SPIRE1 (UniProt Q08AE8)
Chain of UniProt Q08AE8 (Q08AE8 whole entry, looked up): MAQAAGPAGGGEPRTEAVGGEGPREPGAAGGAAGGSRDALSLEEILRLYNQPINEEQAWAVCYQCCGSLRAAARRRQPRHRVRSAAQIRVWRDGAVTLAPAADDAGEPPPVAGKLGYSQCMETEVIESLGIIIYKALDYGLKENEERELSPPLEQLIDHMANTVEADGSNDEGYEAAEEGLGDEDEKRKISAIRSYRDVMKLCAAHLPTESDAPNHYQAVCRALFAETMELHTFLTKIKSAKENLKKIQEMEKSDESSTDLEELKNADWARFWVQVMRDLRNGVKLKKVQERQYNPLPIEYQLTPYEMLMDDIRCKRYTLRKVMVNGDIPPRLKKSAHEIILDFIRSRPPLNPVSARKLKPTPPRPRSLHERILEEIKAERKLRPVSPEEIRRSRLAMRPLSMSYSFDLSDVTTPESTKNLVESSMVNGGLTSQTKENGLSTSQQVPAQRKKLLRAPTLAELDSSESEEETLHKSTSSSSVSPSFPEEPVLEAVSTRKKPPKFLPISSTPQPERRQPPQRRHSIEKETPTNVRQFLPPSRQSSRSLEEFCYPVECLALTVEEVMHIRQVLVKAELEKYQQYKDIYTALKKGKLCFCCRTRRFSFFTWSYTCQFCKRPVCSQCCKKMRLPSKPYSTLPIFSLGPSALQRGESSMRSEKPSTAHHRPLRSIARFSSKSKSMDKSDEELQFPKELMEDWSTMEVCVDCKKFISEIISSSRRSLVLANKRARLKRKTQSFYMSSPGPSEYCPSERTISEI
active: [3] -0.466
inactive: [1] 0.16 | [2] -0.264 | [4] -0.119 | [5] 0.11 | [6] -0.034 | [7] 0.048 | [8] -0.063 | [9] 0.01 | [10] 0.145 | [11] -0.065 | [12] 0.032 | [13] 0 | [14] 0.008 | [15] 0.073 | [16] 0.181 | [17] 0.09 | [18] -0.006 | [19] -0.036 | [20] 0.029

SSRP1 (UniProt Q08945)
active: [20] -0.554
inactive: [1] -0.018 | [2] 0.143 | [3] 0.005 | [4] 0.014 | [5] 0.029 | [6] 0.022 | [7] -0.016 | [8] -0.029 | [9] -0.052 | [10] 0.009 | [11] -0.044 | [12] -0.037 | [13] -0.138 | [14] -0.022 | [15] -0.008 | [16] -0.119 | [17] 0 | [18] -0.036 | [19] -0.02

STK26 (UniProt Q9P289)
active: [12] -0.272 | [13] -0.344
inactive: [1] 0.058 | [2] -0.014 | [3] 0.195 | [4] -0.014 | [5] -0.008 | [6] 0.124 | [7] -0.015 | [8] -0.08 | [9] 0.023 | [10] 0.02 | [11] 0.03 | [14] -0.022 | [15] -0.081 | [16] -0.071 | [17] 0.03 | [18] -0.019 | [19] 0.022 | [20] -0.07

TELO2 (UniProt Q9Y4R8)
inactive: [1] 0.043 | [2] 0.102 | [3] -0.185 | [4] -0.031 | [5] -0.039 | [6] 0.019 | [7] -0.037 | [8] 0.053 | [9] 0.046 | [10] -0.076 | [11] -0.126 | [12] -0.044 | [13] 0.008 | [14] 0.103 | [15] 0 | [16] -0.375 | [17] 0.049 | [18] 0.204 | [19] -0.015 | [20] 0.125

STARD7 (UniProt Q9NQZ5)
Chain of UniProt Q9NQZ5 (Q9NQZ5 whole entry, looked up): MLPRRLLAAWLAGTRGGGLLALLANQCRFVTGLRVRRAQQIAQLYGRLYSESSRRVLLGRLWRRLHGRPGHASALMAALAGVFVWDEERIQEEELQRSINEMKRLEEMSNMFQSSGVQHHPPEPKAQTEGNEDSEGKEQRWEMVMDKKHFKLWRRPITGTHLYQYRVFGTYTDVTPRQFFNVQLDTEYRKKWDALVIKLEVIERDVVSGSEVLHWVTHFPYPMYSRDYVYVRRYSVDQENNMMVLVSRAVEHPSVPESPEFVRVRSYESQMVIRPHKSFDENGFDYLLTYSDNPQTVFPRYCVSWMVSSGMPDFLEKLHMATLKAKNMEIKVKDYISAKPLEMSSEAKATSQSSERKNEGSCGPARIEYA
inactive: [1] -0.021 | [2] 0.084 | [3] 0.024 | [4] 0.086 | [5] 0.031 | [6] 0.009 | [7] 0.017 | [8] 0.067 | [9] 0.006 | [10] -0.029 | [11] -0.012 | [12] 0.055 | [13] -0.026 | [14] -0.01 | [15] -0.051 | [16] -0.057 | [17] 0.028 | [18] -0.009 | [19] -0.019 | [20] -0.003

TBC1D15 isoform 3 (UniProt Q8TC07)
Chain of UniProt Q8TC07 (Q8TC07 whole entry, looked up): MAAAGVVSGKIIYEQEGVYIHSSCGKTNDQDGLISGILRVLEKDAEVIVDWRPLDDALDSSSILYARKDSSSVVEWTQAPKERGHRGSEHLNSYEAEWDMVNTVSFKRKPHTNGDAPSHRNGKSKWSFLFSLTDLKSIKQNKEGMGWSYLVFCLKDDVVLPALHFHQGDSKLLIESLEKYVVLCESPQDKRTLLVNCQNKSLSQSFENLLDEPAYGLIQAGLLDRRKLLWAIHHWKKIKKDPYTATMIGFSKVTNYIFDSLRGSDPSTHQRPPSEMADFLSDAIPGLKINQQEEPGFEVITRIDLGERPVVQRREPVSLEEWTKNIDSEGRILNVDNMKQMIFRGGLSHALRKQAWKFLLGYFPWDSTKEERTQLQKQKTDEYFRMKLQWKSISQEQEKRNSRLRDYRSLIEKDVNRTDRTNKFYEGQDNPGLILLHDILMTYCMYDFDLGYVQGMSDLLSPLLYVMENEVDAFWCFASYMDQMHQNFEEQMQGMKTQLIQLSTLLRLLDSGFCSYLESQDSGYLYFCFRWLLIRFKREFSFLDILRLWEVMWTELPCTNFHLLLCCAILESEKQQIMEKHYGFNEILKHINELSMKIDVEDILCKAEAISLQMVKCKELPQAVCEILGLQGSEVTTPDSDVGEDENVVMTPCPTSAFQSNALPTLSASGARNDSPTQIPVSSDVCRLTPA
active: [16] -0.326
inactive: [1] -0.007 | [2] 0.075 | [3] 0.024 | [4] -0.029 | [5] 0.059 | [6] 0.067 | [7] 0.029 | [8] -0.035 | [9] 0.016 | [10] -0.048 | [11] 0.235 | [12] -0.021 | [13] 0.009 | [14] 0.041 | [15] -0.082 | [17] 0.012 | [18] 0.056 | [19] 0 | [20] -0.01

TFR2 (UniProt Q9UP52)
Chain of UniProt Q9UP52 (Q9UP52 whole entry, looked up): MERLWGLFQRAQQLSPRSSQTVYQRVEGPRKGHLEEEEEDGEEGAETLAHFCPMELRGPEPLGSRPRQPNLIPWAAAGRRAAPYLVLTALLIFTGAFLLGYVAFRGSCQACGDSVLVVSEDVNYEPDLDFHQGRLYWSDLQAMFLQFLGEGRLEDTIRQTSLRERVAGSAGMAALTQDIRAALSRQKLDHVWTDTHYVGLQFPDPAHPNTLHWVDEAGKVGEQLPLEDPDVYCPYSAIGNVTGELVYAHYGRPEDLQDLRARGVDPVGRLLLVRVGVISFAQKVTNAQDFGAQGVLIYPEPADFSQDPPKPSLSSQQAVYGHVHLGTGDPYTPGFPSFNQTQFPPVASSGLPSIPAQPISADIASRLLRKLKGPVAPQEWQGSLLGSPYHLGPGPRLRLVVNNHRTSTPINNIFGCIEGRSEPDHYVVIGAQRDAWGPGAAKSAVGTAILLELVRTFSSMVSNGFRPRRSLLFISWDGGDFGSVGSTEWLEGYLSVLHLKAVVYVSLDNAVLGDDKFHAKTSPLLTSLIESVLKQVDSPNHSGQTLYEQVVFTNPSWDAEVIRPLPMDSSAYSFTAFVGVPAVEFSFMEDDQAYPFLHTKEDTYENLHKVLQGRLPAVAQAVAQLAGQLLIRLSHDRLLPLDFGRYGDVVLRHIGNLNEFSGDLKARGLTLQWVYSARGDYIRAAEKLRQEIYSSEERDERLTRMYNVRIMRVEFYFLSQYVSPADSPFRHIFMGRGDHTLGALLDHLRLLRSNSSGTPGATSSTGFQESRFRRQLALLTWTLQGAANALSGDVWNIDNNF
inactive: [1] 0.009 | [2] -0.019 | [3] -0.012 | [4] -0.015 | [5] 0.018 | [6] 0.016 | [7] -0.039 | [8] -0.023 | [9] 0.03 | [10] 0.018 | [11] 0.018 | [12] 0.008 | [13] -0.011 | [14] -0.018 | [15] 0.037 | [16] -0.146 | [17] 0.02 | [18] 0.02 | [19] 0.02 | [20] -0.128

SSR3 isoform 2 (UniProt Q9UNL2)
Chain of UniProt Q9UNL2 (Q9UNL2 whole entry, looked up): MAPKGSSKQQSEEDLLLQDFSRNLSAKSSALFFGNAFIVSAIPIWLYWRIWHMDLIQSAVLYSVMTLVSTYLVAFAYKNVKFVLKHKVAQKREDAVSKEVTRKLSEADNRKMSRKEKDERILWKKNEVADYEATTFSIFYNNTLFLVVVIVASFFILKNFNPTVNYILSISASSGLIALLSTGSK
inactive: [1] 0.019 | [2] 0.054 | [3] -0.013 | [4] -0.003 | [5] -0.187 | [6] 0.037 | [7] 0.006 | [8] 0.028 | [9] -0.119 | [10] -0.011 | [11] 0.158 | [12] 0.029 | [13] 0.132 | [14] 0.06 | [15] 0.031 | [16] 0.01 | [17] -0.049 | [18] -0.134 | [19] 0.036 | [20] -0.022

SNUPN (UniProt O95149)
inactive: [1] -0.091 | [2] 0.032 | [3] 0.136 | [4] -0.019 | [5] 0.069 | [6] 0.037 | [7] -0.085 | [8] -0.053 | [9] 0.024 | [10] -0.061 | [11] 0.037 | [12] -0.039 | [13] -0.089 | [14] -0.026 | [15] -0.045 | [16] -0.034 | [17] 0.037 | [18] 0.07 | [19] -0.002 | [20] -0.184
